Data published in the supplement of paper PMC11732987, “Enantioselective OTUD7B fragment discovery through chemoproteomics screening and high-throughput optimisation” (Communications Chemistry, 2025).

How the values were obtained:
Experiment in all cases: log2 ratio of Biotin-Ahx-Ub-VS probe labelling (fragment/DMSO); higher = less target engagement (more negative = stronger competition), active = hit call of the paper (q ≤ 0.05, log2 ratio ≤ -1)
Conditions in all cases: compound concentration: 200 uM; treatment time: 3 h
OTUD6B = target: T1, OTUD6B (UniProt Q8N6M0)
T1 sequence (whole entry): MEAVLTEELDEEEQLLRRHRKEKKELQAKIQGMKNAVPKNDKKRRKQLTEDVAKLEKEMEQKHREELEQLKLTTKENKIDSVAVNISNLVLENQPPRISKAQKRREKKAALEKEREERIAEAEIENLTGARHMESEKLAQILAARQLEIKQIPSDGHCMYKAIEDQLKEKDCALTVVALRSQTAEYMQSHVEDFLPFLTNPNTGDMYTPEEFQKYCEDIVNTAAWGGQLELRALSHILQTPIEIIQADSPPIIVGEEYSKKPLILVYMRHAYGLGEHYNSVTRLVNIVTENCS
Method in brief: (§1)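 Triplicate samples of HEK293T lysate, 495 µg each, received fragment at 200 µM or vehicle for 3 h, followed by Biotin-Ahx-Ub-VS (0.5 µM final) for 1 h. After NeutrAvidin enrichment of labelled DUBs and LysC/trypsin digestion, peptides were run by diaPASEF LC-MS/MS. The values are average log2 fragment/vehicle ratios from global-median-normalised Spectronaut label-free quantities, tested by unpaired t-test on proteins having ≥2 unique peptides.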

OTUD7B = target: T2, OTUD7B (UniProt Q6GQQ9)
T2 sequence (whole entry): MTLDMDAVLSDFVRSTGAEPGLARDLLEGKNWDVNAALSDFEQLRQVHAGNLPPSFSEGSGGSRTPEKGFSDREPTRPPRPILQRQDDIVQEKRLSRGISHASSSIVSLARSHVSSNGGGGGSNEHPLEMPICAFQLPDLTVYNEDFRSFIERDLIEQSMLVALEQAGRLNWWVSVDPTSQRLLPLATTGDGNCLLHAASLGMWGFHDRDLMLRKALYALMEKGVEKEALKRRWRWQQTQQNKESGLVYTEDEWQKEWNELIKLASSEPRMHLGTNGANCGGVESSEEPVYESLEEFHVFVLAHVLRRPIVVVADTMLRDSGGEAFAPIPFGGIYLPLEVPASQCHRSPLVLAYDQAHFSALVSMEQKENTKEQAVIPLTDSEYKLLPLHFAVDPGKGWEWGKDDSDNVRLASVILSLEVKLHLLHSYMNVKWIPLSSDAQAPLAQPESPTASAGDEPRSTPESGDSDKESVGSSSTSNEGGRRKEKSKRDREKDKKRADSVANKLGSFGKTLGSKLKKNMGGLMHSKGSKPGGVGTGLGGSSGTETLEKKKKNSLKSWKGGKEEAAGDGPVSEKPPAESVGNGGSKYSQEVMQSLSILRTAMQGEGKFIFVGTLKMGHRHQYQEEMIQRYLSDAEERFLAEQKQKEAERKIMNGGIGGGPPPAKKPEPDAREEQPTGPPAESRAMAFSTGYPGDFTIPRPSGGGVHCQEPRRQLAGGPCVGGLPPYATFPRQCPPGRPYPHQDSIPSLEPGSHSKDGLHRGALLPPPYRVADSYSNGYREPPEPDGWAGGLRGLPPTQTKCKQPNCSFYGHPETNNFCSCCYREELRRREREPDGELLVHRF
Method in brief: as §1

PRPF8 = PRPF8 (UniProt Q6P2Q9)
Method in brief: as §1

PSMD7 = target: T3, PSMD7 (UniProt P51665)
T3 sequence (whole entry): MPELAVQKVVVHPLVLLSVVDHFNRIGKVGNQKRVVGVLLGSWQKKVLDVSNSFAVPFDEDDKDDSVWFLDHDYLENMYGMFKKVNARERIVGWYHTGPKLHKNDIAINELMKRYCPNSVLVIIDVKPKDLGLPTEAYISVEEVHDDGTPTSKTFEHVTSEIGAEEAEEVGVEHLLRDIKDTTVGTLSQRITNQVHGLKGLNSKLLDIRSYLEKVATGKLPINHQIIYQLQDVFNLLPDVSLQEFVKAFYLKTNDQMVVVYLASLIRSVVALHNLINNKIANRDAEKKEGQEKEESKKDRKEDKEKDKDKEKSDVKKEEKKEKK
Method in brief: as §1

UCHL1 = UCHL1 (UniProt P09936)
Method in brief: as §1

UCHL3 = target: T4, UCHL3 (UniProt P15374)
T4 sequence (whole entry): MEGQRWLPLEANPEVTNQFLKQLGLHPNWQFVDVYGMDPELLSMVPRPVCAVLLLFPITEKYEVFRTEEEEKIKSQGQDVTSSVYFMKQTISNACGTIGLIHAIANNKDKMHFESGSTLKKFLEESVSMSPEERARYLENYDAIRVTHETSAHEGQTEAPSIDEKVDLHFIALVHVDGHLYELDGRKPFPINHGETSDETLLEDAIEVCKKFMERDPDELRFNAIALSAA
Method in brief: as §1

UCHL5 = target: T5, UCHL5 (UniProt Q9Y5K5)
T5 sequence (whole entry): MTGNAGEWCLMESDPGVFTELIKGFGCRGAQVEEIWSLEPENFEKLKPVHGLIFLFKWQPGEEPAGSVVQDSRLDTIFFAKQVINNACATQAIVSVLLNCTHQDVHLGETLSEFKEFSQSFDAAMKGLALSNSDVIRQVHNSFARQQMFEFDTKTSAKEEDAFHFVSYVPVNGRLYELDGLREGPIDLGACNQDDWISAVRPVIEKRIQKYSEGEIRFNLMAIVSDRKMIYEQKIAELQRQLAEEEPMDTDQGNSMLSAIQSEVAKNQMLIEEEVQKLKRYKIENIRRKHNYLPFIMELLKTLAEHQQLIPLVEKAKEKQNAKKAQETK
Method in brief: as §1

USP10 = USP10 (UniProt Q14694)
Method in brief: as §1

USP15 = target: T6, USP15 (UniProt Q9Y4E8)
T6 sequence (whole entry): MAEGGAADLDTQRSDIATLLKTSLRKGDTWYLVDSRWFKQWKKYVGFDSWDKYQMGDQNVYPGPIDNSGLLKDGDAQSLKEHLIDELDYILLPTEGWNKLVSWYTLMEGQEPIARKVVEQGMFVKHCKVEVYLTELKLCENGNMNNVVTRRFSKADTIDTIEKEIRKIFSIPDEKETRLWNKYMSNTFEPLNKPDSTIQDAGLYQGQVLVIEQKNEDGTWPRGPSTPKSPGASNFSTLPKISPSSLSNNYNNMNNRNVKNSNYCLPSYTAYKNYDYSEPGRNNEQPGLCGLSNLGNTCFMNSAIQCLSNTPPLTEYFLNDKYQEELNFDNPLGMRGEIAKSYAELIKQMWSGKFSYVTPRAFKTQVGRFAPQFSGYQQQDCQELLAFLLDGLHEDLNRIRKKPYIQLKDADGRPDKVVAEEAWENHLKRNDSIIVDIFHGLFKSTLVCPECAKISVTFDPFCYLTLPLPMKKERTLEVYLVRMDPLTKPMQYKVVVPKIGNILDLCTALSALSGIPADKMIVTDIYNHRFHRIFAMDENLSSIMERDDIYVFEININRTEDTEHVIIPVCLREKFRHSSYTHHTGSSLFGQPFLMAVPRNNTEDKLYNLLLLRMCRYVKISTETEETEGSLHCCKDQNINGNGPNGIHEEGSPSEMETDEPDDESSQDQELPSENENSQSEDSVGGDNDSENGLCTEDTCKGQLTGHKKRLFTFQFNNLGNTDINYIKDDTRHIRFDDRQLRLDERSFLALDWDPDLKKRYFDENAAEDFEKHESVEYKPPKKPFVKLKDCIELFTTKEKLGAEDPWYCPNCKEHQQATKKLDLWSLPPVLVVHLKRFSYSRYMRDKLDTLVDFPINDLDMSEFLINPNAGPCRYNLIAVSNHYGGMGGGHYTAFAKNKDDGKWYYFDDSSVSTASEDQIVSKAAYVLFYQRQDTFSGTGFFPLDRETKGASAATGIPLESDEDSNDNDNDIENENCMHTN
Method in brief: as §1

USP16 = USP16 (UniProt Q9Y5T5)
Method in brief: as §1

Measured: log2 ratio of Biotin-Ahx-Ub-VS probe labelling

Chain of UCHL1 (P09936 whole entry, looked up): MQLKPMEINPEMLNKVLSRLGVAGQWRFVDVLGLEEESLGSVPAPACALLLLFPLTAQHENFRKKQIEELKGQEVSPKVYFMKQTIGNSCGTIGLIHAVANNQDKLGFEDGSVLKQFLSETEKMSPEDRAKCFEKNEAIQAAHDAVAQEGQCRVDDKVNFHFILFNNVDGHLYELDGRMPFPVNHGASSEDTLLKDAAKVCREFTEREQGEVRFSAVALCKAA
Chain of USP16 (Q9Y5T5 whole entry, looked up): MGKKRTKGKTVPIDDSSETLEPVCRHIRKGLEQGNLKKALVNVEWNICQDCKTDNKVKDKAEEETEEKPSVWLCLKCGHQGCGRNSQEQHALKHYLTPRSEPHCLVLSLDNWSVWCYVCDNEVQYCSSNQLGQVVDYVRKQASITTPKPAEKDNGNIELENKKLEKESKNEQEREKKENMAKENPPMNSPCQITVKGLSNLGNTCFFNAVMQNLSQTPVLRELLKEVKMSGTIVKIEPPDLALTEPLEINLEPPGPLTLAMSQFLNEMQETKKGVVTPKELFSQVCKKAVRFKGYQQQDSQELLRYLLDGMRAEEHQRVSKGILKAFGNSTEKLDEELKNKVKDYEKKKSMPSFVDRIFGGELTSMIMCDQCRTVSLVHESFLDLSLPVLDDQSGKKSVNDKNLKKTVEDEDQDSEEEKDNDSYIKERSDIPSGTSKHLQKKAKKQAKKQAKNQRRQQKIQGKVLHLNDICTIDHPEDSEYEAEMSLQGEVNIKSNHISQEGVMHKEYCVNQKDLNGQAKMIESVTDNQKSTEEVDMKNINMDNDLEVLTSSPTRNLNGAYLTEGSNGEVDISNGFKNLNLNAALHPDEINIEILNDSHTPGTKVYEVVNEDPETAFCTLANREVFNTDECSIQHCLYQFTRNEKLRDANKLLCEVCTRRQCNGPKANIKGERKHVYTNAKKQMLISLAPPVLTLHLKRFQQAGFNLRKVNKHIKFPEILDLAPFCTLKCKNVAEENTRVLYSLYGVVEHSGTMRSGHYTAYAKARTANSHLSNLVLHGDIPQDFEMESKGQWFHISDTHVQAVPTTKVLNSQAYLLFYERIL
Chain of USP10 (Q14694 whole entry): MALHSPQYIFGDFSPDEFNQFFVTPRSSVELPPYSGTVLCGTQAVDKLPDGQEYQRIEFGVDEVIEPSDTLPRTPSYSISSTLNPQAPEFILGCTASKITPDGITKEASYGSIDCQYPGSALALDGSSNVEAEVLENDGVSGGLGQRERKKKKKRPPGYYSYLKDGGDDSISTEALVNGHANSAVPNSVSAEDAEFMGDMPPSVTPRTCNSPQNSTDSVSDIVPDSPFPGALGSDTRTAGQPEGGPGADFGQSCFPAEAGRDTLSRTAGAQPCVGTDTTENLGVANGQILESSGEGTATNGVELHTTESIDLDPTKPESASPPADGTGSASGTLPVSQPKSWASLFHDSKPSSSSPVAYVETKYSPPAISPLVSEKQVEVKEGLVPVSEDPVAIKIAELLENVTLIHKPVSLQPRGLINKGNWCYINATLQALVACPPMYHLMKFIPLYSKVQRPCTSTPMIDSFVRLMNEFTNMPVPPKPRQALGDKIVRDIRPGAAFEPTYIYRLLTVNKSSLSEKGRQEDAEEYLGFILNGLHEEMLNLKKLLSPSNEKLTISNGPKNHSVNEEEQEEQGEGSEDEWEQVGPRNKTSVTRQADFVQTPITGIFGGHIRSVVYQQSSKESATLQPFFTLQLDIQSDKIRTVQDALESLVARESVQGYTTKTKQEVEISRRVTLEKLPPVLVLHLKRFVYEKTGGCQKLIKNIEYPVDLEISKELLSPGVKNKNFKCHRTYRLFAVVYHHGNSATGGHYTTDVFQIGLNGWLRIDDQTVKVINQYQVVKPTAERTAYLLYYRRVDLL

NS(=O)(=O)c1ccc(Cl)c(NC(=O)CCl)c1
inactive: OTUD6B -0.573 | PRPF8 -0.153 | PSMD7 -0.125 | UCHL3 0.209 | UCHL5 -0.489 | USP10 -0.299 | USP15 -0.166 | USP16 0.0198
active: OTUD7B -1.63 | UCHL1 -1.51
